Source: PubChem BioAssay (several laboratories)
An excerpt weighted towards active compounds, which were near 4.4% of everything screened.
tim23-1 inh: growth inhibitors of tim23-1 mutant yeast; 330,000 compounds, 1.3% hits; S. cerevisiae tim23-1 growth, BacTiter-Glo luminescence, 24 h; inhibition, % at 20 µM;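 active means growth inhibition of the mutant yeast at or above 50%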;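 further: temperature-sensitive mutant grown at 25 °C; plate controls were DMSO-treated mutant yeast for no effect and medium wells lacking yeast for full effect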
TIM10 inh: inhibits growth of TIM10 yeast strain; S. cerevisiae TIM10 strain growth, BacTiter-Glo luminescence, 24 h; inhibition, % at 10 µM; 330,000 compounds, 1.4% hits;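 active means inhibition of 40% or more at the single tested concentration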;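 further: wild-type TIM10 isogenic control strain grown at permissive 25 °C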
SKKanGAS inh: blocks kanamycin growth of S. pyogenes SKKanGAS strain; 300,000 compounds, 1.3% hits; BacTiter-Glo, 6 h; inhibition, % at 7.5 µM; AID 1662;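 active means mean replicate score, as percent of positive control median, at least 50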;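 further: strain carries kanamycin resistance gene driven by streptokinase promoter and grows in 40 µg/ml kanamycin; loss of luminescence reflects streptokinase promoter inhibition or plain growth inhibition; 0% = median of DMSO wells and 100% = positive control at its reference dose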
tim10-1 inh: tim10-1 yeast growth inhibition. inhibition, % at 20 µM. 330,000 compounds, 2.2% hits. AID 463190. S. cerevisiae tim10-1 ts strain growth, BacTiter-Glo, 24 h;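 active means inhibition of at least 40%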;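 further: mutant grown at 25 °C; 0% = DMSO wells with yeast and 100% = wells holding no yeast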
PfHsp90 set2: growth inhibition of yeast expressing Plasmodium Hsp90; S. cerevisiae expressing PfHsp90, BacTiter-Glo ATP, 48 h; yeast lacking PDR1 and PDR3 efflux regulators; inhibition, % at 9.4 µM; 310,000 compounds, 0.32% hits;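 active means every replicate shows inhibition above about 80%, whatever the replicate mean, limit read from the data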;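 further: 0% = DMSO neutral controls and 100% = 20 µM radicicol positive controls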
Starred values were filed as active, the others as inactive.

Screening N=c1sccn1Cc1ccc(Cl)cc1Cl returned tim23-1 inh -5, TIM10 inh 9, SKKanGAS inh 3, tim10-1 inh 23 and PfHsp90 set2 -14.
Screening COC(=O)C1=C(c2ccc3ccccc3c2)C[C@@H]2CC[C@H]1N2C(=O)NC1CC1 returned tim23-1 inh 4, TIM10 inh 2, tim10-1 inh -7 and PfHsp90 set2 -18.
`CCCCn1c(=O)c(C(=O)Nc2nnc(C(C)C)s2)c(O)c2ccccc21` gave tim23-1 inh 0, TIM10 inh 5, SKKanGAS inh 95* and tim10-1 inh -1.
`O=C(Nc1ccc(F)c([N+](=O)[O-])c1)N1C[C@H]2C[C@@H](C1)c1cccc(=O)n1C2` gave tim23-1 inh 18, TIM10 inh 3, SKKanGAS inh -1, tim10-1 inh -6 and PfHsp90 set2 2.
CCCCn1c(=O)c(C(=O)NCc2ccncc2)c(O)c2ccccc21 was read as tim23-1 inh 29, TIM10 inh 13, SKKanGAS inh 58*, tim10-1 inh 8 and PfHsp90 set2 5.
N#CC1=C(N)Oc2c(c(=O)oc3ccccc23)C1c1cccnc1 (centres undefined) was read as tim23-1 inh 5, TIM10 inh -4, SKKanGAS inh 7, tim10-1 inh 9 and PfHsp90 set2 -18.
`NCCc1c(Cc2ccccc2)[nH]c2ccccc12` gave tim23-1 inh 13, TIM10 inh 3, SKKanGAS inh -3 and tim10-1 inh 7.
`CC1CCN(C(CC(=O)c2ccccc2)C(=O)c2ccccc2)CC1` (centres undefined) gave PfHsp90 set2 113*.
Screening CCCCn1c(O)c(C(C)=NCCc2c[nH]c3ccccc23)c(=O)[nH]c1=O returned tim23-1 inh 21, TIM10 inh 20, SKKanGAS inh 4, tim10-1 inh 13 and PfHsp90 set2 -2.
`Cc1ccc(-n2cc(CNC(C)Cc3cnccn3)c(-c3cccc(C)c3)n2)cc1` (centres undefined) gave tim23-1 inh -9, TIM10 inh -3, SKKanGAS inh 2, tim10-1 inh -13 and PfHsp90 set2 27.
Screening COC(=O)C1=C(c2cccc(C#N)c2)C[C@@H]2CC[C@H]1N2C(=O)NC1CCCCC1 returned tim23-1 inh 13, TIM10 inh -5, tim10-1 inh 1 and PfHsp90 set2 14.
For CC1(C)C(C(=O)N2CCN(c3ccc(Cl)cc3)CC2)C1(C)C the results were tim23-1 inh 24, TIM10 inh 11, SKKanGAS inh 2, tim10-1 inh 21 and PfHsp90 set2 2.
For Clc1ccc(COC(Cn2ccnc2)c2ccc(Cl)cc2Cl)cc1 (centres undefined) the results were tim23-1 inh 49, TIM10 inh -91, SKKanGAS inh 74*, tim10-1 inh -26 and PfHsp90 set2 83*.
`C[C@]12CCC(=O)C[C@H]1CC[C@@H]1[C@@H]2CC[C@]2(C)[C@@H](O)CC[C@@H]12` gave tim23-1 inh 22, TIM10 inh -2 and tim10-1 inh 22.
For CC1CCOC(=O)C=CC=CC(=O)OC2CC3OC4C5OC5(C)C(O)CC4(COC(=O)C1O)C2(C)C31CO1 (centres undefined) the results were PfHsp90 set2 -8.
For COC(=O)C1=C(c2cccc(OC)c2OC)C[C@@H]2CC[C@H]1N2C(=O)NCc1cccc2ccccc12 the results were tim23-1 inh 8, TIM10 inh 8, SKKanGAS inh -1, tim10-1 inh 31 and PfHsp90 set2 -8.
Screening CCCCn1c(=O)c(C(=O)NCc2ccccc2)c(O)c2ccccc21 returned tim23-1 inh 26, TIM10 inh -11, SKKanGAS inh 76*, tim10-1 inh -30 and PfHsp90 set2 0.
O=C(Nc1ccc(F)cc1)c1c(O)c2c(n(Cc3ccccc3)c1=O)CCCC2 was read as tim23-1 inh 11, TIM10 inh 17, SKKanGAS inh -5, tim10-1 inh 11 and PfHsp90 set2 5.
For C=C1C(=O)OC2CC(C)C3C=CC(=O)C3(C)C(O)C12 (centres undefined) the results were PfHsp90 set2 -16.
Screening CN(C)C1C(=O)C(C(N)=O)=C(O)C2(O)C(=O)C3=C(O)c4c(O)cccc4C(C)(O)C3C(O)C12 (centres undefined) returned tim23-1 inh 5, TIM10 inh -5, SKKanGAS inh 105*, tim10-1 inh 14 and PfHsp90 set2 -8.
COc1cc2c(cc1/C=C/[N+](=O)[O-])OCO2 was read as SKKanGAS inh 6 and PfHsp90 set2 106*.
`Cc1nc2cc([N+](=O)[O-])ccc2c(=O)n1-c1cccc(Br)c1` gave tim23-1 inh 32, TIM10 inh 24, SKKanGAS inh 1, tim10-1 inh 15 and PfHsp90 set2 9.
For O=C(N/N=C/c1c(O)n(CCC2=CCCCC2)c(=O)[nH]c1=O)c1ccccc1 the results were tim23-1 inh -5, TIM10 inh 5, SKKanGAS inh 62*, tim10-1 inh 11 and PfHsp90 set2 2.
For O=C1c2ccccc2C(=O)N1Cc1nc2ccccc2c(=O)n1-c1cccnc1 the results were tim23-1 inh 14, TIM10 inh 13, SKKanGAS inh -3, tim10-1 inh 28 and PfHsp90 set2 2.
Cc1ccccc1CN1CCCN(Cc2ccc(Cl)cc2)S1(=O)=O was read as tim23-1 inh 21, TIM10 inh 7, SKKanGAS inh 63*, tim10-1 inh 11 and PfHsp90 set2 3.
For CN1CCN(c2ccc([N+](=O)[O-])c3no[n+]([O-])c23)CC1 the results were SKKanGAS inh 104* and PfHsp90 set2 -263.
Cc1ccsc1/C=C1\C(=O)NC(=S)N(C)C1=O was read as tim23-1 inh 22, TIM10 inh 10, SKKanGAS inh -6, tim10-1 inh 18 and PfHsp90 set2 -6.
CCCCCn1c(=O)c(C(=O)NCc2ccc(Cl)cc2)c(O)c2ccccc21 was read as tim23-1 inh 14, TIM10 inh -10, SKKanGAS inh 17, tim10-1 inh -5 and PfHsp90 set2 26.
CC[C@H](C)/C=C(C)/C=C/C1=CC2=C(Cl)C(=O)[C@@](C)(OC(C)=O)C(=O)C2=CO1 was read as tim23-1 inh 38, TIM10 inh 10, SKKanGAS inh 6, tim10-1 inh 27 and PfHsp90 set2 106*.
Screening CCCCn1c(=O)c(C(=O)NCc2ccccc2Cl)c(O)c2ccccc21 returned tim23-1 inh 5, TIM10 inh -1, SKKanGAS inh 50*, tim10-1 inh -29 and PfHsp90 set2 -2.
For CCCNC1=C(C)C(=O)C2=C(C1=O)C(COC(N)=O)[C@]1(OC)C3NC3CN21 (some centres undefined) the results were tim23-1 inh 6, TIM10 inh 6, SKKanGAS inh 109*, tim10-1 inh 3 and PfHsp90 set2 -10.
For Clc1ccc(CO/N=C(\Cn2ccnc2)c2ccc(Cl)cc2Cl)c(Cl)c1 the results were tim23-1 inh -41, TIM10 inh -72, SKKanGAS inh 96* and tim10-1 inh 33.
For O=C(Nc1cccnc1)c1c(O)c2c(n(Cc3ccccc3)c1=O)CCCC2 the results were tim23-1 inh 23, TIM10 inh 15, SKKanGAS inh 52*, tim10-1 inh 15 and PfHsp90 set2 3.
Cc1nn(-c2ccccc2)c(Cl)c1C1C(C#N)=C(N)Oc2c1c(=O)oc1ccccc21 (centres undefined) was read as tim23-1 inh 26, TIM10 inh 14, SKKanGAS inh 108*, tim10-1 inh 21 and PfHsp90 set2 -38.
